# Results published in PubChem BioAssay (Tox21).
# Records with an inconclusive call do not appear. A call without a number means that no potency is given here. Calls of active or inactive are those of the source. The call rests on the fitted dose curve; in most records, active means well fitted cell-killing curve with a large enough effect in the repeat runs; inconclusive means weak or mixed curves, or effect the other way; inactive means flat fitted curve, though single readings scatter.
# Test: qHTS assay to identify small molecule antagonists of the androgen receptor (AR) signaling pathway using the MDA cell line in the presence of 0.5 nM R1881 - cell viability counter screen (AID 1259242); further: nearly all actives have a fitted effect of over 45% in size
# Details: MDA-kb2 viability, CellTiter-Fluor protease fluorescence, 16 h; series mostly up to 92.4 µM
# How it was run: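 Human breast carcinoma MDA-kb2 cells, cultured without CO2, receive compounds alongside 0.5 nM (final) R1881 agonist. After 16 hr at 37C, viability is taken as live-cell protease signal.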
row,Structure (SMILES),Potency
1,O=C(/C=C/c1ccccc1)NCCO,inactive
2,CCC(C)(CCC(C)C)C(=O)[O-].CCC(C)(CCC(C)C)C(=O)[O-].[Zn+2] (centres undefined),inactive
3,CCc1nccnc1C,inactive
4,C=CCOc1c(Br)cc(C(C)(C)c2cc(Br)c(OCC=C)c(Br)c2)cc1Br,inactive
5,SCCSCCS,inactive
6,CN(C)CCCNCCC#N,inactive
7,FC(F)(F)/C(=N\OCC1OCCO1)c1ccc(Cl)cc1,inactive
8,FC(F)(F)c1ccc(Cl)cc1Cl,inactive
9,Cc1ccccc1OCC1CO1 (centres undefined),inactive
10,C[C@H](CCC(=O)O)[C@H]1CC[C@H]2[C@@H]3[C@H](O)C[C@@H]4C[C@H](O)CC[C@]4(C)[C@H]3C[C@H](O)[C@]12C,inactive
11,CCCCCCCC[Si](OCC)(OCC)OCC,inactive
12,CC(C)COC(=O)CC(C(=O)OCC(C)C)S(=O)(=O)O (centres undefined),inactive
13,Cc1ncc([N+](=O)[O-])n1CC(O)CCl (centres undefined),inactive
14,CO[Si](CCCCl)(OC)OC,inactive
